Screening data from PubChem.
Hits are enriched below; roughly 10% of the tested compounds scored in any of these assays.
GLA inh pH 4.5 – qHTS Assay for Inhibitors of Human alpha-Galactosidase at pH 4.5. purified enzyme, 4-MU-alpha-Gal fluorescence, pH 4.5. Alpha-galactosidase A (Homo sapiens), P06280. activity change, negative = inhibition, % at 105 µM. 230,000 tested, under 10 active;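 further: 0% = full activity with enzyme and -100% = basal without enzyme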
GLA spleen mod – qHTS Assay for Inhibitors and Activators of Human alpha-Galactosidase From Spleen Homogenate. AID 2107, 2009. Potency, µM (highest dose often 80 µM), inactives show at the top dose activity change, negative = inhibition, hits mostly inhibitors. actives 0.008% (n = 240,000). Alpha-galactosidase A (Homo sapiens), P06280. human spleen homogenate, 4MU-alpha-Gal fluorescence, 40 min;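 further: potency means the concentration at half of the fitted maximal effect; 0% = enzyme with vehicle and -100% = no enzyme basal signal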
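Spleen homogenate 1 ug + cpd (titration) + 4-MU-alpha-D-galactopyranoside 1 mM; 37C 40 min; 50 mM citrate/phosphate pH 5.0, 0.01% Tween-20; stop pH 10; fluorescence 365/440; AC50 via Hill.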
HPGD inh – qHTS Assay for Inhibitors of HPGD (15-Hydroxyprostaglandin Dehydrogenase); 15-hydroxyprostaglandin dehydrogenase [NAD(+)] (Homo sapiens), P15428; purified HPGD, NADH fluorescence kinetic, PGE2 substrate; Potency, µM, inactives show top-dose activity change, negative = inhibition, most hits filed as inhibitors; actives 4.3% (n = 150,000); AID 894, 2007; active means well fitted inhibition curve with a large enough effect, not every such curve was filed as active; inconclusive means small, poorly fitted or top-dose-only effect, or another doubt; inactive means no such curve, though single readings can be large or run the other way; further: potency means the concentration at half of the fitted maximal effect
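20 nM HPGD preincubated 15 min at room temperature with compound in 50 mM Tris-HCl pH 8, 0.01% Tween 20. Started with 1 mM NAD+ and 30 uM prostaglandin E2; NADH fluorescence (360/450 nm) read 5 times over 30-s intervals, last minus first.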
12-hLO inh – qHTS Assay for Inhibitors of 12-hLO (12-human lipoxygenase); AID 1452, 2008; actives 0.12% (n = 150,000); Potency, µM (titrated, usually from 57.1 µM), for inactives: at the top dose activity change, negative = inhibition, usual class: inhibitors; purified 12-hLO, xylenol orange hydroperoxide absorbance; Polyunsaturated fatty acid lipoxygenase ALOX12 (Homo sapiens), P18054; further: potency means the concentration at half of the fitted maximal effect; nearly all actives have a fitted effect of over 55% in size
Target sequence (P18054 whole entry, looked up): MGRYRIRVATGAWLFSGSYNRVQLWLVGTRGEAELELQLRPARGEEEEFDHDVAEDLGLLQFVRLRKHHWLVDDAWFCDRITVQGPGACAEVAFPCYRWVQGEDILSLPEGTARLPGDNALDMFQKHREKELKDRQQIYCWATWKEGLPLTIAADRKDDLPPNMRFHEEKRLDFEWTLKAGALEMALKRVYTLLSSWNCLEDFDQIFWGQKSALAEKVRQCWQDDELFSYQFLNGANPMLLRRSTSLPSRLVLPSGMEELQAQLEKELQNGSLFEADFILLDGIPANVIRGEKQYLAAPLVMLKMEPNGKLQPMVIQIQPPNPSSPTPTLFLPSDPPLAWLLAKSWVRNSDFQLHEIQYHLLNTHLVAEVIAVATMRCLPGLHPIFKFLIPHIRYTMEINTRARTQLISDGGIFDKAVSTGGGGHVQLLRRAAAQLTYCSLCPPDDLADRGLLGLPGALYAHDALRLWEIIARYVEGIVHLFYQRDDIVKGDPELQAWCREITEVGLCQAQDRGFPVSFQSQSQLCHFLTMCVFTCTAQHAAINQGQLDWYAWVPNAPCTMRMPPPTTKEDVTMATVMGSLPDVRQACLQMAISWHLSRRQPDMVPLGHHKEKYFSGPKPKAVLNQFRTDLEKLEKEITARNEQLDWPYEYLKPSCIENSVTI
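Purified human 12hLO (150 nM final) was preincubated with compounds for 15 min at room temperature in 25 mM Hepes pH 7.0, 0.01% Triton X-100, then reacted with 40 uM arachidonic acid for 30 min. Hydroperoxide was detected with ferrous iron/xylenol orange.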
PNC assembly inh – High Content Assay for Compounds that inhibit the Assembly of the Perinucleolar Compartment; PC3M PTB-GFP, PNC prevalence imaging, 16 h; hits give low values; activity change (PNC), negative = inhibition, % at 10 µM; actives 3.1% (n = 140,000);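 active means readout at or below -70, meaning at least 70% loss of cells showing the perinucleolar compartment, a nuclear body marking cancer cells; inconclusive means readout between -30 and a set limit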;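 further: plate controls were DMSO wells for no effect and camptothecin positive control wells for full effect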
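PC3M cells stably expressing PTB-GFP, 750–1000 cells/well, treated 16 h at 37 °C with compound (23 nl of library stock), in duplicate. After paraformaldehyde fixation and Hoechst stain, imaged at 20x; PNC prevalence scored by image analysis.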
ALDH1A1 inh – qHTS Assay for Inhibitors of Aldehyde Dehydrogenase 1 (ALDH1A1). Purified ALDH1A1, NADH fluorescence, propionaldehyde substrate. Potency, µM (highest dose often 75.3 µM), inactives show top-dose activity, negative = inhibition, actives largely listed as inhibitors. Aldehyde dehydrogenase 1A1 (Homo sapiens), P00352. AID 1030, 2008. actives 7.3% (n = 220,000); active means well fitted inhibition curve with a large enough effect, not every such curve was filed as active; inconclusive means small, poorly fitted or top-dose-only effect, or another doubt; inactive means no such curve, though single readings can be large or run the other way;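 further: potency means the concentration at half of the fitted maximal effect; plate controls were no enzyme wells and a reference inhibitor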
Numbers without * were called inactive; u = inconclusive; x = not tested or not shown; [ ] = another dose, or the depositor's remark. Unless noted, the call rests on the fitted dose curve; in most records, active means well fitted curve in the direction sought with a large enough effect; inconclusive means small, poorly fitted or top-dose-only effect, or another doubt; inactive means no such curve, though single readings can be large; an effect the other way counts as inactive or inconclusive. Unless noted, on the % scale 0 is the no-effect control and ±100 the full control effect.

SMILES	GLA inh pH 4.5	GLA spleen mod	HPGD inh	12-hLO inh	PNC assembly inh	ALDH1A1 inh
O=C(O)CCCNC(=O)OCc1ccccc1	-3	5%	0%	-2%	-24	8%
O=C(NCC1CCCO1)Nc1ccc2c(c1)OCO2 (centres undefined)	-1	6%	x	x	x	-2%
CCOC(=O)C(=CNc1ccc(NC2=NCC(C)S2)cc1)C(=O)OCC (centres undefined)	-4	2%	14µM*	-1%	u	3%
CCN1CCN(c2cc(C)c3cc(NC(=S)N4CCN(c5ccccc5F)CC4)ccc3n2)CC1	-3	5%	x	x	x	13µM*
CCOC(=O)c1c(NC(=O)c2cc(-c3ccc(O)cc3)on2)sc(C(C)=O)c1C	3	4%	18µM*	-2%	24	22µM*
Cc1ccccc1-n1nnnc1SCc1cc(=O)n2ccsc2n1	2	4%	x	x	x	0.63µM*
O=C(Nc1ccc(CCC(=O)N2CCCC2)cc1)c1ncn[nH]1	-6	6%	28µM*	-2%	28	9%
COc1ccc(C(=O)NNC(=O)c2ccccc2[N+](=O)[O-])cc1[N+](=O)[O-]	3	0%	x	x	x	13µM*
CCN(CC)c1ccc(C(=O)O)cc1	1	-14%	-6%	1%	10	-6%
CC(C)N1C(=O)C(Cc2nc3ccccc3c(=O)n2-c2ccccc2)c2ccccc21 (centres undefined)	-5	-3%	-15%	-6%	11	u
CCN(CC)CCCNC(=O)CN1C(=O)CSc2ccc(S(=O)(=O)N3CCOCC3)cc21	-2	-5%	-1%	1%	-113*	10%
CC1(C)S[C@@H]2[C@H](NC(=O)Cc3ccccc3)C(=O)N2[C@@H]1C(=O)O	x	x	-1%	6%[11.4 µM]	x	9%[13.5 µM]
CCOC(=O)c1c(NC(=O)COC(=O)Cn2cnc3ccccc32)sc2c1CCC(C)C2 (centres undefined)	-2	2%	-25%	-19%	23	7.9µM*
CC1CCCC(C)N1C(=O)COC(=O)c1cc(Br)ccc1Cl (centres undefined)	-3	-7%	x	x	x	20µM*
S=C1NCCc2ccccc2C1c1ccccc1 (centres undefined)	7	13%	40µM*	28µM*	0	-7%
CC[C@H](C)[C@H](NC(=O)[C@H](CCC(=O)O)NC(=O)[C@@H](N)CO)C(=O)N[C@@H](CCC(N)=O)C(=O)N[C@@H](CC(C)C)C(=O)N[C@@H](CCSC)C(=O)N[C@@H](Cc1cnc[nH]1)C(=O)N[C@@H](CC(N)=O)C(=O)N[C@@H](CC(C)C)C(=O)NCC(=O)N[C@@H](CCCCN)C(=O)N[C@@H](Cc1cnc[nH]1)C(=O)N[C@@H](CC(C)C)C(=O)N[C@@H](C)C(=O)N[C@@H](CO)C(=O)N[C@H](C(=O)N[C@@H](CCC(=O)O)C(=O)N[C@@H](CCCNC(=N)N)C(=O)N[C@@H](CCSC)C(=O)N[C@@H](CCC(N)=O)C(=O)N[C@@H](Cc1c[nH]c2ccccc12)C(=O)N[C@@H](CC(C)C)C(=O)N[C@@H](CCCNC(=N)N)C(=O)N[C@@H](CCCCN)C(=O)N[C@@H](CCCCN)C(=O)N[C@@H](CC(C)C)C(=O)N[C@@H](CCC(N)=O)C(=O)N[C@@H](CC(=O)O)C(=O)N[C@H](C(=O)N[C@@H](Cc1cnc[nH]1)C(=O)N[C@@H](CC(N)=O)C(=O)N[C@@H](Cc1ccccc1)C(=O)O)C(C)C)C(C)C	x	5%	x	x	x	x
Cc1sc(NC(=O)CCCC(=O)O)c(C#N)c1C	3	9%	-5%	-2%	u	2%
Cc1ccc(C)c(N2CCN(C(=O)c3ccc(CSc4nc5ccncc5[nH]4)cc3)CC2)c1	3	-3%	-8%	-5%	12	u
CC(=O)OCC(=O)[C@]1(O)C(C)CC2C3CCC4=CC(=O)C=C[C@@]4(C)[C@]3(F)C(O)C[C@@]21C (some centres undefined)	0	-4%	-11%	-1%	x	4%
COCCCNC(=O)c1ccc(N2CCCC2)c(NS(=O)(=O)c2ccc(C)cc2)c1	6	6%	-25%	-6%	7	14µM*
CC(C)CCOc1ncnc2c1sc1nc3c(cc12)CSC(C)(C)C3	-2	-2%	u	1%	16	1.1µM*
Cc1ccc(/C=C/C(=O)Nc2ccc(S(N)(=O)=O)cc2)o1	13	6%	x	x	x	25µM*
Cc1cc(=O)c2c(O)c3c(O)cc(O)c4c5c(O)cc(O)c6c(O)c7c(=O)cc(C)c8c1c2c(c34)c(c65)c78	-7	-12%	8.9µM*	u	x	-5%
CCOC(=O)c1cccc(NC(=O)CCS(=O)(=O)c2ccc(Br)s2)c1	0	2%	10%	4%	u	11%
CC(C)(Oc1ccc(Cl)cc1)C(=O)N/N=C/c1cn[nH]c1-c1ccccc1	-4	0%	-28%	-25%	-19	8.9µM*
SMILES	GLA inh pH 4.5	GLA spleen mod	HPGD inh	12-hLO inh	PNC assembly inh	ALDH1A1 inh
CCOC(=O)N1CCN(C(=O)CCCn2c(=S)[nH]c3ccsc3c2=O)CC1	-1[21.1 µM]	0%	x	x	x	-3%
COC(=O)c1ccc(C(NC(=O)OCc2ccccc2)/C(C)=C/[C@@H](C)C(=O)N2CCN(C)CC2)cc1 (some centres undefined)	1	-7%	-10%	1%	x	u
Cc1noc(C)c1C(=O)NCc1ccccc1F	-4	0%	x	x	x	12%
Cn1cccc1CC(=O)NNC(=S)Nc1ccccc1Cl	2	2%	11µM*	-6%	65	u
O=C1CC(c2ccc3c(c2)OCO3)c2cc(O)ccc2O1 (centres undefined)	-7	8%[119 µM]	40µM*	-5%[0.00818 µM]	x	u
Cc1ccccc1-n1nc(C(=O)c2cccs2)cc(-c2nc3ccccc3[nH]2)c1=N	-8	-7%	-10%	0%	-100*	3%
Cn1nc(-c2ccc(Cl)cc2)cc1NC(=O)CCCC(=O)O	5	4%	x	x	x	6%
CCCC(=O)c1c[nH]c(C(=O)NCc2cccnc2)c1	-2	9%	x	x	x	28µM*
Cc1ccsc1-c1n[nH]c(=S)n1C1CCCCC1	-1	4%	-29%	-3%	6	3%
O=S(=O)([N-]c1nc2ccccc2nc1-[n+]1ccc(-c2ccncc2)cc1)c1ccccc1	-1	9%	x	x	x	u
COc1ccc(CCn2c(C)c(C(C)=O)c(C(C)=O)c2C)cc1OC	3	-10%	x	x	x	0%
O=c1cc(CNc2cc(Cl)ccc2Cl)nc2sccn12	-8	-2%	-27%	-1%	-113*	5%
CCCCn1c(SCC(=O)Nc2nccs2)nc2ccccc2c1=O	-1	-4%	2%	4%	59	3%
CCCCC(=O)N/N=C(/C)C1=C(C)C(C)(C)OC1=O	u	-10%	x	x	x	-3%
CCOC(=O)c1ccc(NC(=S)NC(=O)COc2ccccc2)cc1	-3	-11%	u	-8%	33	22µM*
COCCn1c(=O)c(-c2cccs2)nc2cnc(Oc3ccc(OC)cc3)nc21	x	13%	u	-5%	x	u
O=C(C1CCCCC1)N(CCN1CCN(c2ccccc2CO)CC1)c1ccccn1	x	8%	x	x	x	-3%
